Measured values as given in PubChem BioAssay (NCATS).
Inconclusive results are not listed. Values without a mark were called inactive. Activity calls are given as the source filed them. Calls come from the whole dose curve; as a rule, active = well fitted cell-killing curve with a large enough effect; inconclusive = small, poorly fitted or top-dose-only effect, or effect the other way; inactive = no such curve, though single readings can be large or run the other way.

Key:
[1] = Quantitative High-Throughput drug screen in 47 multiple myeloma cell lines against the NCATS MIPE library collection: MM1R_ATCC cell viability assay (AID 1918981); note: nearly all actives have a fitted effect of over 35% in size
Outline: (§1)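 ATP-based CellTiter-Glo luminescence after 48 h drug exposure (37 °C, 5% CO2) of 500 myeloma cells per well. DMSO-only wells set 100% viability, media-only wells 0%; MIPE 4.0 library added by pin tool.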

[2] = Quantitative High-Throughput drug screen in 47 multiple myeloma cell lines against the NCATS MIPE library collection: KMS28PE_JCRB cell viability assay (AID 1918983); note: nearly all actives have a fitted effect of over 35% in size
Outline: as §1

[3] = Quantitative High-Throughput drug screen in 47 multiple myeloma cell lines against the NCATS MIPE library collection: OCIMY7_PLB cell viability assay (AID 1918987); settings: OCI-MY7 myeloma viability, CellTiter-Glo ATP, 48 h; viability (% of DMSO): at 45.8 µM (top of the series); note: nearly all actives have a fitted effect of over 65% in size
Outline: as §1

[4] = Quantitative High-Throughput drug screen in 47 multiple myeloma cell lines against the NCATS MIPE library collection: OCIMY5_PLB cell viability assay (AID 1918988); note: nearly all actives have a fitted effect of over 65% in size
Outline: as §1

[5] = Quantitative High-Throughput drug screen in 47 multiple myeloma cell lines against the NCATS MIPE library collection: OPM1_PLB cell viability assay (AID 1918989); note: nearly all actives have a fitted effect of over 40% in size
Outline: as §1

[6] = Quantitative High-Throughput drug screen in 47 multiple myeloma cell lines against the NCATS MIPE library collection: SKMM1_PLB cell viability assay (AID 1919863); settings: SKMM1 myeloma viability, CellTiter-Glo ATP, 48 h; viability: stronger effect = lower value; note: nearly all actives have a fitted effect of over 35% in size
Outline: as §1

[7] = Quantitative High-Throughput drug screen in 47 multiple myeloma cell lines against the NCATS MIPE library collection: XG6_PLB cell viability assay (AID 1919865); note: nearly all actives have a fitted effect of over 40% in size
Outline: as §1

[8] = Quantitative High-Throughput drug screen in 47 multiple myeloma cell lines against the NCATS MIPE library collection: XG1_PLB cell viability assay (AID 1919866); note: nearly all actives have a fitted effect of over 35% in size
Outline: as §1

[9] = Quantitative High-Throughput drug screen in 47 multiple myeloma cell lines against the NCATS MIPE library collection: VP6_DJ cell viability assay (AID 1919867); note: nearly all actives have a fitted effect of over 40% in size
Outline: as §1

[10] = Quantitative High-Throughput drug screen in 47 multiple myeloma cell lines against the NCATS MIPE library collection: UTMC2_PLB cell viability assay (AID 1919868); settings: CellTiter-Glo ATP luminescence, 48 h; viability (% of DMSO control): at 45.8 µM (top of the series); note: nearly all actives have a fitted effect of over 55% in size
Outline: as §1

[11] = Quantitative High-Throughput drug screen in 47 multiple myeloma cell lines against the NCATS MIPE library collection: PE2_PLB cell viability assay (AID 1919869); note: nearly all actives have a fitted effect of over 35% in size
Outline: as §1

[12] = Quantitative High-Throughput drug screen in 47 multiple myeloma cell lines against the NCATS MIPE library collection: RPMI8226_ATCC cell viability assay (AID 1919871); note: nearly all actives have a fitted effect of over 30% in size
Outline: as §1

[13] = Quantitative High-Throughput drug screen in 47 multiple myeloma cell lines against the NCATS MIPE library collection: KMS11_JCRBsus cell viability assay (AID 1919873); note: nearly all actives have a fitted effect of over 50% in size
Outline: as §1

[14] = Quantitative High-Throughput drug screen in 47 multiple myeloma cell lines against the NCATS MIPE library collection: KMS28BM_JCRB cell viability assay (AID 1919874); note: nearly all actives have a fitted effect of over 35% in size
Outline: as §1

[15] = Quantitative High-Throughput drug screen in 47 multiple myeloma cell lines against the NCATS MIPE library collection: LP1_DSMZ cell viability assay (AID 1918982); note: nearly all actives have a fitted effect of over 35% in size
Outline: as §1

[16] = Quantitative High-Throughput drug screen in 47 multiple myeloma cell lines against the NCATS MIPE library collection: L363_DSMZ cell viability assay (AID 1918984); note: nearly all actives have a fitted effect of over 40% in size
Outline: as §1

[17] = Quantitative High-Throughput drug screen in 47 multiple myeloma cell lines against the NCATS MIPE library collection: U266_ATCC cell viability assay (AID 1919864); note: nearly all actives have a fitted effect of over 35% in size
Outline: as §1

[18] = Quantitative High-Throughput drug screen in 47 multiple myeloma cell lines against the NCATS MIPE library collection: OPM2_DSMZ cell viability assay (AID 1919872); note: nearly all actives have a fitted effect of over 30% in size
Outline: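 Inhibition of cell viability is measured here. Each line was plated at 500 cells per well, treated with MIPE 4.0 drugs, kept 48 hours at 37C, then assayed for ATP content by CellTiter-Glo luminescence.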

[19] = Quantitative High-Throughput drug screen in 47 multiple myeloma cell lines against the NCATS MIPE library collection: PCM6_Riken cell viability assay (AID 1919870); note: nearly all actives have a fitted effect of over 30% in size
Outline: as §1

[20] = Quantitative High-Throughput drug screen in 47 multiple myeloma cell lines against the NCATS MIPE library collection: KMS34_JCRB cell viability assay (AID 1918985); note: nearly all actives have a fitted effect of over 40% in size
Outline: as §1
Potency is the fitted concentration of half-maximal effect.

SMILES: CCOC(=O)C1=C(N)Oc2ccc(Br)cc2C1C(C#N)C(=O)OCC (stereo unspecified)
- Potency [1]: 23.5 µM (active)
- Potency [2]: 26.4 µM (active)
- Potency [3]: 7.43 µM (active)
- Potency [4]: 9.35 µM (active)
- Potency [5]: 23.5 µM (active)
- Potency [6]: 20.9 µM (active)
- Potency [7]: 18.7 µM (active)
- Potency [8]: 16.6 µM (active)
- Potency [9]: 16.6 µM (active)
- Potency [10]: 18.7 µM (active)
- Potency [11]: 20.9 µM (active)
- Potency [12]: 26.4 µM (active)
- Potency [13]: 23.5 µM (active)
- Potency [14]: 20.9 µM (active)

SMILES: O=C(OCC#CCSc1nnc(-c2cccc3ccccc23)o1)c1cc2ccccc2s1
- Potency [15]: inactive
- Potency [2]: inactive
- Potency [16]: inactive
- Potency [3]: inactive
- Potency [5]: inactive
- Potency [17]: inactive
- Potency [7]: inactive
- Potency [8]: inactive
- Potency [11]: inactive
- Potency [18]: inactive
- Potency [13]: inactive
- Potency [14]: 3.32 µM (active)

SMILES: O=c1cc(CN2CCOCC2)occ1OCCCCCSc1ccnc2cc(C(F)(F)F)ccc12
- Potency [15]: 18.7 µM (active)
- Potency [2]: 2.64 µM (active)
- Potency [16]: 16.6 µM (active)
- Potency [3]: 11.8 µM (active)
- Potency [4]: 16.6 µM (active)
- viability [6]: 111%
- Potency [7]: 3.32 µM (active)
- Potency [8]: 11.8 µM (active)
- Potency [9]: 7.43 µM (active)
- Potency [10]: 9.35 µM (active)
- Potency [11]: 7.43 µM (active)
- Potency [19]: 9.35 µM (active)
- Potency [12]: inactive
- Potency [18]: 11.8 µM (active)
- Potency [13]: 23.5 µM (active)

SMILES: c1ccc2c(Cc3c[nH]c4ccccc34)c[nH]c2c1
- Potency [1]: 2.35 µM (active)
- Potency [2]: 26.4 µM (active)
- Potency [3]: 1.05 µM (active)
- Potency [4]: 0.743 µM (active)
- Potency [5]: 7.43 µM (active)
- Potency [6]: 18.7 µM (active)
- Potency [17]: 2.96 µM (active)
- Potency [7]: 0.662 µM (active)
- Potency [8]: 1.18 µM (active)
- Potency [9]: 4.18 µM (active)
- Potency [10]: inactive
- Potency [11]: 2.96 µM (active)
- Potency [19]: 4.69 µM (active)
- Potency [18]: 26.4 µM (active)
- Potency [13]: 23.5 µM (active)
- Potency [14]: 18.7 µM (active)

SMILES: COc1cccc(-c2cc(=O)c3ccccc3o2)c1N
- Potency [1]: 5.9 µM (active)
- Potency [3]: 2.96 µM (active)
- Potency [5]: 16.6 µM (active)
- Potency [17]: 8.33 µM (active)
- Potency [8]: 1.66 µM (active)
- Potency [11]: 4.18 µM (active)
- Potency [12]: inactive
- Potency [18]: inactive
- Potency [13]: inactive

SMILES: Nc1nc(F)nc2c1ncn2[C@@H]1O[C@H](COP(=O)(O)O)[C@@H](O)[C@H]1O
- Potency [1]: 18.7 µM (active)
- Potency [4]: 23.5 µM (active)
- Potency [5]: inactive
- Potency [17]: 0.526 µM (active)
- Potency [8]: 29.6 µM (active)
- Potency [9]: inactive
- Potency [11]: inactive
- Potency [19]: inactive
- Potency [12]: inactive
- Potency [18]: inactive
- Potency [13]: inactive

SMILES: NC(=O)[C@@H](CCC(F)(F)F)N(Cc1ccc(-c2ncon2)cc1F)S(=O)(=O)c1ccc(Cl)cc1
- Potency [1]: inactive
- Potency [4]: 23.5 µM (active)
- Potency [5]: 20.9 µM (active)
- Potency [6]: 0.187 µM (active)
- Potency [17]: 10.5 µM (active)
- Potency [18]: inactive
- Potency [14]: 20.9 µM (active)

SMILES: COc1ccc(-c2nc(N3CCOCC3)c3sc(CN(C)c4ncc(C(=O)NO)cn4)cc3n2)cn1
- Potency [1]: inactive
- Potency [16]: 0.001 µM (active)
- Potency [5]: inactive
- Potency [11]: 0.001 µM (active)
- Potency [18]: 0.0021 µM (active)
- Potency [13]: inactive
- Potency [14]: inactive

SMILES: c1cc(-c2sc(-c3ccncc3)c(-c3ccncc3)c2-c2ccncc2)ccn1
- Potency [15]: inactive
- Potency [2]: inactive
- Potency [16]: 3.32 µM (active)
- Potency [20]: inactive
- Potency [8]: 11.8 µM (active)
- Potency [9]: 9.35 µM (active)
- Potency [11]: 14.8 µM (active)
- Potency [12]: inactive
- Potency [18]: inactive
- Potency [13]: inactive
- Potency [14]: inactive

SMILES: CCC(=O)NC[C@H](Cc1ccc(OCCc2nc(-c3ccccc3)oc2C)cc1)NC(C)=CC(=O)c1ccc(C(F)(F)F)cc1
- Potency [15]: 18.7 µM (active)
- Potency [2]: 23.5 µM (active)
- Potency [20]: 23.5 µM (active)
- Potency [4]: 18.7 µM (active)
- Potency [5]: inactive
- Potency [6]: 18.7 µM (active)
- Potency [17]: inactive
- Potency [7]: 16.6 µM (active)
- Potency [8]: 5.26 µM (active)
- Potency [11]: 11.8 µM (active)
- Potency [12]: 23.5 µM (active)
- Potency [14]: inactive

SMILES: O=c1cc(-c2ccccc2)oc2cc(O)c(O)c(O)c12
- Potency [1]: 23.5 µM (active)
- Potency [16]: inactive
- Potency [5]: 11.8 µM (active)
- Potency [6]: 18.7 µM (active)
- Potency [19]: inactive
- Potency [12]: inactive
- Potency [14]: inactive

SMILES: CCC(CC)[C@H](NC(C)=O)[C@@H]1[C@H](O)[C@@H](C(=O)O)C[C@@H]1N=C(N)N
- Potency [15]: inactive
- Potency [2]: inactive
- Potency [16]: inactive
- Potency [20]: inactive
- Potency [5]: inactive
- Potency [7]: inactive
- Potency [8]: inactive
- Potency [9]: 4.18 µM (active)
- Potency [11]: inactive
- Potency [19]: inactive
- Potency [12]: inactive
- Potency [18]: inactive
- Potency [13]: inactive

SMILES: CC[C@H]1OC(=O)[C@H](C)C(=O)[C@H](C)[C@@H](O[C@H]2O[C@H](C)C[C@H](N(C)C)[C@@H]2O)[C@](C)(OC)C[C@@H](C)C(=O)[C@H](C)[C@H]2N(CCCCn3cnc(-c4cccnc4)c3)C(=O)O[C@]12C
- Potency [1]: 16.6 µM (active)
- Potency [3]: 14.8 µM (active)
- Potency [4]: 26.4 µM (active)
- Potency [5]: inactive
- Potency [17]: inactive
- Potency [7]: 4.69 µM (active)
- Potency [8]: inactive
- Potency [9]: 11.8 µM (active)
- Potency [12]: 18.7 µM (active)
- Potency [13]: 16.6 µM (active)
- Potency [14]: inactive

SMILES: CC1(C)CCC[C@@]2(C)[C@@H]1CC[C@@]1(C)OC(=O)C[C@H]21
- Potency [15]: inactive
- Potency [2]: inactive
- Potency [20]: inactive
- Potency [4]: 23.5 µM (active)
- Potency [5]: inactive
- Potency [6]: 8.33 µM (active)
- Potency [7]: inactive
- Potency [8]: inactive
- Potency [11]: inactive
- Potency [12]: 2.09 µM (active)
- Potency [18]: inactive
